HT1080 IDH1KD tx: HT-1080 IDH1 knockdown cell toxicity (counter line); HT-1080 IDH1 knockdown viability, ATP luminescence, 48 h; Potency, µM (highest dose often 46.1 µM), for the others: at the highest dose activity, negative = toxicity, actives largely listed as cytotoxic; actives 2% (n = 360,000);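 also: potency is read from the fitted curve at half-maximal effect; 0% = DMSO wells and -100% = cell-free medium wells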
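CellTiter-Glo luminescence after 48 h compound exposure at 37 degrees C of IDH1-knockdown HT-1080 cells in 5% FBS RPMI. %Activity scaled between DMSO wells and cell-free media wells, with curves fitted and assigned curve classes.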
DT40 TDP1 no CPT: qHTS for Inhibitors of human tyrosyl-DNA phosphodiesterase 1 (TDP1): qHTS in cells in absence of CPT; DT40 Tdp1-/- hTDP1 cells, no CPT, ATP luminescence, 48 h; Potency, µM (top dose mostly 46.2 µM), for inactives: at the highest dose activity change, negative = growth inhibition, most hits filed as inhibitors; actives 15% (n = 420,000); also: potency is read from the fitted curve at half-maximal effect; nearly all actives have a fitted effect of over 55% in size
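Chicken DT40 Tdp1-/- cells complemented with human TDP1, screened without camptothecin (DMSO vehicle only), 400 cells/well. Compounds pin-transferred, cells incubated at 37 °C for at least 48 hr. Growth read as ATP-dependent luminescence (CellTiter-Glo, 30 min at RT).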
IL-1B inflam inh: blocks inflammasome-driven IL-1 beta release; THP-1 LPS/ATP IL-1B secretion, AlphaLISA, 16 h; stronger effect = lower value; activity change, % at 57.5 µM; actives 4.7% (n = 360,000); AID 743279; in the data active = activity change below about -50%; inconclusive = mostly about -30% to -49%
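THP-1 cells pretreated 1 hr with compounds (up to 57.5 uM final), then stimulated with LPS (250 ng/mL final) plus ATP (1.25 mM final); secreted IL-1B measured by AlphaLISA after 16 hr, decreased signal indicating inhibition.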
HT1080NT lethal: kills 2HG-producing HT-1080-NT fibrosarcoma cells; HT-1080-NT fibrosarcoma viability, CellTiter-Glo ATP luminescence, 48 h; Potency, µM (highest dose often 46.1 µM), for the others: at the highest dose activity, negative = less viability, actives largely listed as cytotoxic; actives 1.6% (n = 360,000); AID 686970;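 also: NT is the 2HG producing partner of a matched IDH1 knockdown line; potency is read from the fitted curve at half-maximal effect; 0% = DMSO-treated cells and -100% = media-only wells without cells; nearly all actives have a fitted effect of over 55% in size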
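A 48-hour cytotoxicity screen used HT-1080-NT cells plated 2 hours before compound delivery. ATP-based CellTiter-Glo luminescence measured viability, normalized to DMSO and no-cell controls.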
ALOX12 inh: inhibitors of human 12S-lipoxygenase ALOX12; P18054; purified 12hLO, xylenol orange hydroperoxide absorbance; Potency, µM (series often up to 108 µM), inactives show at the highest dose activity change, negative = inhibition, usual class: inhibitors; actives 1.1% (n = 580,000); also: potency is read from the fitted curve at half-maximal effect
Target sequence (P18054 whole entry, looked up): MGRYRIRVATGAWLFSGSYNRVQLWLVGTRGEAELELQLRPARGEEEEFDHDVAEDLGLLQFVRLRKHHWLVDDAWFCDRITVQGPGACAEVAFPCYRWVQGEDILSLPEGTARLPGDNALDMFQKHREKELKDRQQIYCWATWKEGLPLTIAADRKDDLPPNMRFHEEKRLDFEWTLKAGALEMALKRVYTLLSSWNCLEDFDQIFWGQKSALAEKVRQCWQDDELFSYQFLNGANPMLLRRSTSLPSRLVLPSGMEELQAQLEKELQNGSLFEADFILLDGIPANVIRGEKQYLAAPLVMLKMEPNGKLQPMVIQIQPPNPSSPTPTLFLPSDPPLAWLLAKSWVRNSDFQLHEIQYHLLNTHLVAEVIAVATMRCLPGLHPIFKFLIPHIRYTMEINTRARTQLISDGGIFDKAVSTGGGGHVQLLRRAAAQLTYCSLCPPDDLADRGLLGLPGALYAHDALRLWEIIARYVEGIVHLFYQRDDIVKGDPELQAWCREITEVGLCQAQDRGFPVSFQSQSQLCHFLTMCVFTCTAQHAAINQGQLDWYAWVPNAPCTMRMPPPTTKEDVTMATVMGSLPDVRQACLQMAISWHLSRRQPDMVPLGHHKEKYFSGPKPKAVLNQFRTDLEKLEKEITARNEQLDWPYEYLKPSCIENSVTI
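Purified human 12hLO (150 nM final) in 25 mM Hepes, 0.01% Triton X-100, pH 7.0 was preincubated 15 min at room temperature with compound. Then 40 uM arachidonic acid was added, 30 min. Hydroperoxide was read by Fe-XO absorbance ratio 573/405 nm.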
DT40 TDP1 CPT: growth inhibition of DT40 Tdp1-/-;hTDP1 cells with camptothecin (screen for TDP1 inhibitors); Potency, µM (titrated, usually from 46.2 µM), for inactives: at the highest dose activity change, negative = growth inhibition, hits mostly inhibitors; actives 12% (n = 420,000); chicken DT40 Tdp1-/-;hTDP1 cells + 20 nM CPT, ATP luminescence, 48 h; AID 686979; also: potency is read from the fitted curve at half-maximal effect; nearly all actives have a fitted effect of over 55% in size
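Cell growth measured by CellTiter-Glo luminescence after a minimum 48 h, 37 C compound exposure with 20 nM CPT in Tdp1-knockout DT40 cells stably expressing hTDP1, seeded 400/well; qHTS titration format.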
Starred values were filed as active, the others as inactive; [ ] = another dose, or the depositor's remark. Only a selection was taken, and hits are over-represented in it overall. Unless noted, calls follow the shape of the dose curve; as a rule, active = well fitted curve in the direction sought with a large enough effect; inconclusive = small, poorly fitted or top-dose-only effect, or another doubt; inactive = no such curve, though single readings can be large; an effect the other way counts as inactive or inconclusive. Unless noted, % is scaled to controls: 0 for no effect and ±100 for the full control effect.

Screening CC(C)Sc1cc(N2CCOCC2)nc(-c2ccc(Cl)cc2)n1 returned HT1080 IDH1KD tx 8%, DT40 TDP1 no CPT inconclusive, IL-1B inflam inh -13, HT1080NT lethal -1%, ALOX12 inh 12% and DT40 TDP1 CPT inconclusive.
For O=C(CSc1nnc(-c2cccs2)n1C1CC1)NC1CCS(=O)(=O)C1 (stereo not given) the results were HT1080 IDH1KD tx -1%, DT40 TDP1 no CPT 8%, IL-1B inflam inh 12, HT1080NT lethal 0%, ALOX12 inh -24% and DT40 TDP1 CPT -12%.
`CC(=O)N1CCCc2cc(S(=O)(=O)Nc3ccc(C)c(F)c3)ccc21` gave DT40 TDP1 no CPT 16µM*, ALOX12 inh -5% and DT40 TDP1 CPT inconclusive.
Screening COc1cccc(/C=C/c2ccc3cccc([N+](=O)[O-])c3n2)c1 returned ALOX12 inh 7%.
`CC(C)CCn1c(Sc2nc3ccccc3o2)nc2c1c(=O)[nH]c(=O)n2C` gave HT1080 IDH1KD tx 1%, DT40 TDP1 no CPT 16µM*, IL-1B inflam inh -105*, HT1080NT lethal 8%, ALOX12 inh inconclusive and DT40 TDP1 CPT 18µM*.
Screening COc1ccccc1Nc1n[nH]c(=S)s1 returned HT1080 IDH1KD tx -10%, DT40 TDP1 no CPT -4%, IL-1B inflam inh 0, HT1080NT lethal 10%, ALOX12 inh 14µM* and DT40 TDP1 CPT 13%.
CCCCCc1nnc(NC(=O)Cc2cccs2)s1 was read as HT1080 IDH1KD tx -1%, DT40 TDP1 no CPT -24%, IL-1B inflam inh 15, HT1080NT lethal 0%, ALOX12 inh 0% and DT40 TDP1 CPT -20%.
`COC(=O)c1ccc2c(=O)n(CCCCCC(=O)N3CCN(c4ccc(F)cc4)CC3)c(=O)[nH]c2c1` gave HT1080 IDH1KD tx 20%, DT40 TDP1 no CPT 12µM*, IL-1B inflam inh 28, HT1080NT lethal 9%, ALOX12 inh 5% and DT40 TDP1 CPT 16µM*.
Screening O=C(CCN1CCN(c2ccccc2)CC1)N/N=C/c1ccccc1O returned HT1080 IDH1KD tx 21µM*, DT40 TDP1 no CPT -118%, IL-1B inflam inh 141, HT1080NT lethal inconclusive, ALOX12 inh 0% and DT40 TDP1 CPT inconclusive.
`Cn1c(=O)[nH]c(=O)c2c1nc(CN1CCN(c3ccccc3)CC1)n2Cc1c(F)cccc1Cl` gave DT40 TDP1 no CPT inconclusive, ALOX12 inh -13% and DT40 TDP1 CPT inconclusive.
Screening Cc1ccc(NC(=O)c2sc3nc[nH]c(=O)c3c2C)cc1Cl returned DT40 TDP1 no CPT inconclusive, ALOX12 inh -8% and DT40 TDP1 CPT -29%.
COc1ccc(C(=O)NCC(c2cccnc2)N2CCN(c3ccc(F)cc3)CC2)cc1 (stereo not given) was read as DT40 TDP1 no CPT 10µM*, ALOX12 inh -24% and DT40 TDP1 CPT 15µM*.
CCOc1cc(/C=C2/C(=N)N3C=CSC3=NC2=O)ccc1OCCCOc1ccccc1C was read as HT1080 IDH1KD tx inconclusive, DT40 TDP1 no CPT 8.2µM*, IL-1B inflam inh -2, HT1080NT lethal inconclusive, ALOX12 inh 18% and DT40 TDP1 CPT 10µM*.
For NC(=O)Cc1c[nH]c2ncc(-c3ccc(Cl)cc3)cc12 the results were ALOX12 inh 3%[176 µM].
For O=C(CN1C(=O)NC2(CCCCCC2)C1=O)Nc1ccc(OC(F)(F)F)cc1 the results were HT1080 IDH1KD tx inconclusive, DT40 TDP1 no CPT 9.2µM*, IL-1B inflam inh -22, HT1080NT lethal -23%, ALOX12 inh inconclusive and DT40 TDP1 CPT 15µM*.
